In the library only some 12% were active in any assay of this set; here they are far more common.
HP1b binding inh – HP1-beta chromodomain-methylated histone interaction inhibition. P83916. AlphaScreen HP1-beta / biotin-H3K9me3 peptide binding. Potency, µM (top dose mostly 114 µM), for inactives: at the top dose activity change, negative = inhibition, actives largely listed as inhibitors. 0.56% of 390,000 active. AID 540317; note: nearly all actives have a fitted effect of over 70% in size
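Compound inhibition of the preformed complex between 50 nM HP1-beta and 50 nM biotinylated H3K9me3 peptide was read by AlphaScreen. Buffer was PBS pH 7.4 with 0.01% Tween-20. Incubations ran 30 min at room temperature, with 10 ug/mL donor/acceptor beads.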
G9a inh – G9a (human) methyltransferase inhibition; Q96KQ7; G9a H3K9 monomethylation, AlphaScreen, 2 h; Potency, µM (series often up to 102 µM), inactives show top-dose activity, negative = inhibition, most hits filed as inhibitors; 8.8% of 350,000 active; note: % is set by controls: 0 for no effect and ±100 for the full control effect; nearly all actives have a fitted effect of over 75% in size
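G9a (20 nM) preincubated 15 min RT with compounds, then 500 nM biotinylated H3K9 peptide and 20 uM SAM added; 2 h RT reaction. Monomethyl-H3K9 product detected by AlphaScreen with anti-H3K9me1 antibody, streptavidin donor and anti-rabbit IgG acceptor beads.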
JMJD2A Tudor – blocks the human JMJD2A Tudor domain; O75164; AlphaScreen JMJD2A-Tudor / H3K4me3 peptide binding; Potency, µM (top dose mostly 114 µM), without a hit: at the highest dose activity change, negative = inhibition, usual class: inhibitors; 4.4% of 390,000 active; AID 504339; note: % is set by controls: 0 for no effect and ±100 for the full control effect; nearly all actives have a fitted effect of over 50% in size
BAZ2B block – BAZ2B (human) inhibition; Q9UIF8; AlphaScreen BAZ2B-H3K14Ac peptide displacement; Potency, µM (doses to about 114 µM), for the others: at the highest dose activity change, negative = inhibition, usual class: inhibitors; 4.4% of 360,000 active; AID 504333; note: % is set by controls: 0 for no effect and ±100 for the full control effect; nearly all actives have a fitted effect of over 60% in size
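Complex of BAZ2B and biotin-H3K14Ac (50 nM apiece) forms over 30 min at RT, then faces library compounds up to 110 uM for another 30 min; AlphaScreen beads added, 20 min dark incubation, luminescence read.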
Sfp inh – inhibitors of Bacillus subtilis Sfp phosphopantetheinyl transferase; Biochemical Sfp PPTase activity, qHTS; Potency, µM, for the others: largest response in the series, negative = inhibition, usual class: inhibitors; AID 1490; 3.5% of 310,000 active; Q9F4F7;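 note: the enzyme is Sfp with the accession as filed and its product quenches rhodamine fluorescence; 0% = enzyme reaction without inhibitor and -100% = no enzyme wells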
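Fluorescence-quenching assay: 15 nM Sfp-PPTase preincubated 15 min at room temperature with compound, then 5 uM rhodamine-CoA and 12.5 uM BHQ-2-labelled YbbR peptide added. Fluorescence (ex 525/em 598 nm) read at start and after 30 min; difference gives rate.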
* marks the source's active call; other numbers are inactive results; u = inconclusive; x = no result given; ! = not active in a repeat; [ ] = dose if it differs, or a comment. Calls come from the whole dose curve; as a rule, active = well fitted curve in the direction sought with a large enough effect; inconclusive = small, poorly fitted or top-dose-only effect, or another doubt; inactive = no such curve, though single readings can be large; an effect the other way counts as inactive or inconclusive. Potency is the fitted concentration of half-maximal effect.

SMILES	HP1b binding inh	G9a inh	JMJD2A Tudor	BAZ2B block	Sfp inh
CN(Cc1ccon1)C(=O)CC1C(=O)NCCN1Cc1ccc(F)c(F)c1 (stereo not given)	17%	x	-6%	-1%	4%
COc1cccc(C(=O)OCC(=O)NCCc2ccccc2)c1OC	73%	-20%	-5%	-1%	-20%
c1cn(CCCNc2ncnc3nc[nH]c23)cn1	44%	-32%	-12%	-27%	17%
CC1(C)CC(=O)C2=C(C1)Nc1ccccc1[S@]2=O	28%	19%	-6%	-1%	16%
O=C(NCc1ccco1)c1cccc2c1C(=O)c1ccc(/C=C/c3ccccc3)cc1S2(=O)=O	u	x	40µM*	x	x
CC1CN(Cc2ccc(C#N)cc2Cl)CC(C)O1 (stereo not given)	33%	35µM*	u	-6%	12%
Cc1cc(C)c(NC(=S)N(CCN(C)C)Cc2cccs2)c(C)c1	19%	-4%[59 µM]	-29%	-36%	-15%
O=C(NCS(=O)(=O)c1ccccc1)c1ccccc1	69%	50µM*	-2%	7%	8%
c1ccc2c(-c3nnc(SCc4cn5ccccc5n4)o3)c[nH]c2c1	21%	8.9µM*	-20%	-11%	-22%
CCc1ccc(CN2CCC(n3nccc3NC(=O)Cc3ccccc3)CC2)o1	0%	4%	-20%	-19%	6%
O=C(c1ccccc1)c1ccccc1	50%	-18%[12.7 µM]	7%	19%	-2%
Cc1ccc(N2CC(NC(=O)C3CCCCC3)CC2=O)cc1 (stereo not given)	19%	7%[59 µM]	1%	-3%	x
CCN(CC)CCOC(=O)C(Cc1cccc2ccccc12)CC1CCCO1 (stereo not given)	u	-22%	20µM*	50µM*	-24%
CCCc1nc2nc(C)c(NS(=O)(=O)c3ccc4c(c3)CCCC4)c(=O)n2[nH]1	28%	-17%	-14%	3%	23%
CC1CCCC(C)N1/N=C/c1cc(Br)c(O)c(Br)c1 (stereo not given)	x	5.6µM*	x	-23%	56µM*
COc1cccc(NC(=O)CSc2nnc(-c3cccc(OC(C)C)c3)n2N)c1	42%	25µM*	56µM*	4%	2%
CC(=O)[C@]1(O)CCC2C3C=C(Cl)C4=CC(=O)C5CC5[C@@]4(C)C3CC[C@]21C (stereo not given in full)	x	-38%[2.33 µM]	x	x	19%
NCCCC[C@@H](N)C(=O)O	x	28%[59 µM]	x	x	6%
O=C(NCC1COc2ccccc2O1)c1c[nH]c2ccc(S(=O)(=O)N3CCOCC3)cc2c1=O (stereo not given)	13%	u	-14%	9%	16%
CCn1c(CSCc2ccccc2)n[nH]c1=S	23%	7.1µM*	18µM*	-25%	10%
N#Cc1nc(-c2ccc(Cl)cc2)oc1NCCc1ccccn1	15%	u	-11%	6%	10%
CC(C)(C)C1CCc2c(sc(NC(=O)CCC(=O)O)c2C(=O)Nc2ccccc2C(F)(F)F)C1 (stereo not given)	-17%	u	56µM*	50µM*	x
CCOCCCNCc1ccc(OCc2ccccc2Cl)cc1	28%	5%[59 µM]	-1%	8%	10%
CC(C)CNC(=S)N1CCN(Cc2ccc3c(c2)OCO3)CC1	25µM*	16µM*	20µM*	22µM*	79µM*
CC(C)N(Cc1nccn1C)C(=O)CC1C(=O)NCCN1Cc1ccc(F)c(F)c1 (stereo not given)	25%	40µM*	-6%	-26%	-6%
SMILES	HP1b binding inh	G9a inh	JMJD2A Tudor	BAZ2B block	Sfp inh
CCCCCNC(=O)c1ccc2c(=O)[nH]c3c(C(=O)NCC4CCCO4)sc(=S)n3c2c1 (stereo not given)	u	u	-33%[57.1 µM]	-39%	50µM*
CCOC(=O)c1nn(-c2ccc(F)cc2)c2c1CC/C2=C/c1ccccc1	38%	71µM*	-7%	-1%	0%
COc1ccc2nc(N=NC3=C(O)CC(C)(C)CC3=O)sc2c1	u	u	u	40µM*	u
CCOc1ccccc1NC(=O)c1ccc2oc(=O)c(S(=O)(=O)c3ccc(F)cc3)cc2c1	21%	-18%[59 µM]	-19%	-17%	x
COC(=O)c1ccccc1S(=O)(=O)Nc1ccc2cn[nH]c2c1	49%	45µM*	0%	-3%	-2%
CCN1C=C(Cc2ccc(F)cc2)C2=C(C1)C(c1ccc(F)cc1)C(C#N)=C(N)O2 (stereo not given)	-31%	u	50µM*	u	8%
O=C(Nc1ccc(Cl)cc1)c1cc(S(=O)(=O)N2CCc3ccccc32)ccc1F	14%	4%[59 µM]	2%	-5%	x
CCC(C)NC(=S)N1CCN(Cc2ccc3c(c2)OCO3)CC1 (stereo not given)	-11%	25µM*	-7%[11.4 µM]	50µM*	-8%
O=C(NCc1ccc(Cl)cc1)c1cc(-c2cccs2)on1	22%	u	-15%	-30%	25µM*
CN(Cc1ccccc1)C(=O)CN(Cc1ccccc1)S(C)(=O)=O	4%	3%[59 µM]	-12%	-5%	4%
CCOc1ccccc1CNCC1CCCO1 (stereo not given)	24%	6%	-6%	1%	-9%
Cc1ccc(C(=O)C[n+]2ccc(Cc3ccccc3)cc2)cc1	33%	45µM*	0%	-14%	11%
COc1ccccc1NC(=O)CSc1nc(-c2ccc(C(C)(C)C)cc2)c(C#N)c(=O)[nH]1	26%	-51%[59 µM]	-34%	79µM*	x
CCOc1ccc(S(=O)(=O)Nc2nc3ccccc3nc2Cl)cc1	53%	7%	-2%	0%	15%
Cc1ccc(C(=O)CC2(O)C(=O)N(Cc3ccccc3)c3ccccc32)o1 (stereo not given)	5%	-6%[59 µM]	-23%	-8%	25%
c1ccc(-c2ccc(OCCCn3cncn3)cc2)cc1	u	u	-14%[11.4 µM]	56µM*	-25%
O=C(Nc1cccnc1)c1cccc(S(=O)(=O)Nc2ccccc2F)c1	31%	u	-12%	-26%	x
CN1CCN(C(=O)c2ccc(C(C)(C)C)cc2)CC1	51%	16%[59 µM]	-19%	79µM*	10%
CCOc1ccc(-c2nc(CSCC(=O)NCC3CCCO3)c(C)o2)cc1 (stereo not given)	35%	19%[59 µM]	-11%	-25%	8%
COc1ccc(N2CCN(C(=O)CCc3c[nH]c4ccccc34)CC2)cc1	-7%	56µM*	-15%[11.4 µM]	u	2%
Cc1ccc(-n2c(CNC(=O)c3cccs3)nnc2SCC(=O)NO)cc1	56%	-4%	-2%[11.4 µM]	-36%	9%
Cc1ccnc(Nc2nc(-c3ccc(O)c(O)c3)cs2)c1	u	28µM*	56µM*	40µM*	50µM*
O=C(CCCn1c(=S)[nH]c2cc3c(cc2c1=O)OCO3)NCc1ccco1	38%	4%	-5%	-1%	10%
Cc1ccc(NC(=O)CC2SC(=NC3CCCCC3)NC2=O)cc1 (stereo not given)	42%	89µM*	-12%[57.1 µM]	-2%	-2%

Bioassay records deposited in PubChem by National Center for Advancing Translational Sciences (NCATS).
